Experimental findings from PMC9911399, “Two distinct binding modes provide the RNA-binding protein RbFox with extraordinary sequence specificity” are described below.

Positions count from the first letter of the chain named. In all, about 16,000 sequences were measured (“ka relative to ugcaugu”: median about 0.096, highest 2% from about 0.35 on). The full list was thinned out, with the highest values kept by preference.

The chains are these.
T1: RBFOX1 RRM RbFoxmut (Fox-RRM*) (Homo sapiens, UniProt Q9NWB1 109-208, R118D;E147R;N151S;E152T)
T1 sequence: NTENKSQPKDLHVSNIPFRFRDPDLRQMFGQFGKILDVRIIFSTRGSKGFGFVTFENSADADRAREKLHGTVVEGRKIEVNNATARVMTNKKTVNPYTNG

B1: GUGGAAC (DNA:RNA)
RNA: GGGAGACCGGAAUUCAGAUUGUCCGUGGAACUUAAAUCCCGUCGUAGCCACCA
DNA 1: CAATCTGAATTCCGGTCTCCC
DNA 2: TGGTGGCTACGACGGGATT
B2: CAAUUGA (DNA:RNA)
RNA: GGGAGACCGGAAUUCAGAUUGUCCCAAUUGAUUAAAUCCCGUCGUAGCCACCA
DNA 1: CAATCTGAATTCCGGTCTCCC
DNA 2: TGGTGGCTACGACGGGATT
B3: GGUCCAG (DNA:RNA)
RNA: B1 RNA with U26G, G27U, G28C, A29C, C31G
DNA 1: CAATCTGAATTCCGGTCTCCC
DNA 2: TGGTGGCTACGACGGGATT
B4: GCCCCAG (DNA:RNA)
RNA: B1 RNA with U26C, G27C, G28C, A29C, C31G
DNA 1: CAATCTGAATTCCGGTCTCCC
DNA 2: TGGTGGCTACGACGGGATT
B5: CAUGAAU (DNA:RNA)
RNA: B1 RNA with G25C, U26A, G27U, C31U
DNA 1: CAATCTGAATTCCGGTCTCCC
DNA 2: TGGTGGCTACGACGGGATT
B6: AAUACGG (DNA:RNA)
RNA: B2 RNA with C25A, A27U, U28A, U29C, A31G
DNA 1: CAATCTGAATTCCGGTCTCCC
DNA 2: TGGTGGCTACGACGGGATT
B7: CUGUACC (DNA:RNA)
RNA: B1 RNA with G25C, G28U, A30C
DNA 1: CAATCTGAATTCCGGTCTCCC
DNA 2: TGGTGGCTACGACGGGATT
B8: AGCUGAC (DNA:RNA)
RNA: B1 RNA with G25A, U26G, G27C, G28U, A29G
DNA 1: CAATCTGAATTCCGGTCTCCC
DNA 2: TGGTGGCTACGACGGGATT
B9: CCAUGUA (DNA:RNA)
RNA: B2 RNA with A26C, U29G, G30U
DNA 1: CAATCTGAATTCCGGTCTCCC
DNA 2: TGGTGGCTACGACGGGATT
B10: ACCAUGU (DNA:RNA)
RNA: B2 RNA with C25A, A26C, A27C, U28A, A31U
DNA 1: CAATCTGAATTCCGGTCTCCC
DNA 2: TGGTGGCTACGACGGGATT
B11: AUGUUGU (DNA:RNA)
RNA: B2 RNA with C25A, A26U, A27G, A31U
DNA 1: CAATCTGAATTCCGGTCTCCC
DNA 2: TGGTGGCTACGACGGGATT
B12: AUGGAGA (DNA:RNA)
RNA: B1 RNA with G25A, A30G, C31A
DNA 1: CAATCTGAATTCCGGTCTCCC
DNA 2: TGGTGGCTACGACGGGATT
B13: AUGUUUG (DNA:RNA)
RNA: B2 RNA with C25A, A26U, A27G, G30U, A31G
DNA 1: CAATCTGAATTCCGGTCTCCC
DNA 2: TGGTGGCTACGACGGGATT
B14: AUGUGUA (DNA:RNA)
RNA: B2 RNA with C25A, A26U, A27G, U29G, G30U
DNA 1: CAATCTGAATTCCGGTCTCCC
DNA 2: TGGTGGCTACGACGGGATT
B15: AUGUAUA (DNA:RNA)
RNA: B1 RNA with G25A, G28U, A30U, C31A
DNA 1: CAATCTGAATTCCGGTCTCCC
DNA 2: TGGTGGCTACGACGGGATT
B16: AUGGAUG (DNA:RNA)
RNA: B1 RNA with G25A, A30U, C31G
DNA 1: CAATCTGAATTCCGGTCTCCC
DNA 2: TGGTGGCTACGACGGGATT
B17: AUGUCCG (DNA:RNA)
RNA: B1 RNA with G25A, G28U, A29C, A30C, C31G
DNA 1: CAATCTGAATTCCGGTCTCCC
DNA 2: TGGTGGCTACGACGGGATT
B18: AUGGAUC (DNA:RNA)
RNA: B1 RNA with G25A, A30U
DNA 1: CAATCTGAATTCCGGTCTCCC
DNA 2: TGGTGGCTACGACGGGATT
B19: GUCCAUG (DNA:RNA)
RNA: B1 RNA with G27C, G28C, A30U, C31G
DNA 1: CAATCTGAATTCCGGTCTCCC
DNA 2: TGGTGGCTACGACGGGATT
B20: AUGUUCG (DNA:RNA)
RNA: B2 RNA with C25A, A26U, A27G, G30C, A31G
DNA 1: CAATCTGAATTCCGGTCTCCC
DNA 2: TGGTGGCTACGACGGGATT
B21: ACUUAUG (DNA:RNA)
RNA: B2 RNA with C25A, A26C, A27U, U29A, G30U, A31G
DNA 1: CAATCTGAATTCCGGTCTCCC
DNA 2: TGGTGGCTACGACGGGATT
B22: UCCAUGA (DNA:RNA)
RNA: B2 RNA with C25U, A26C, A27C, U28A
DNA 1: CAATCTGAATTCCGGTCTCCC
DNA 2: TGGTGGCTACGACGGGATT
B23: GGAGUCA (DNA:RNA)
RNA: B2 RNA with C25G, A26G, U28G, G30C
DNA 1: CAATCTGAATTCCGGTCTCCC
DNA 2: TGGTGGCTACGACGGGATT
B24: CCAACAG (DNA:RNA)
RNA: B2 RNA with A26C, U28A, U29C, G30A, A31G
DNA 1: CAATCTGAATTCCGGTCTCCC
DNA 2: TGGTGGCTACGACGGGATT
B25: ACGGAGA (DNA:RNA)
RNA: B1 RNA with G25A, U26C, A30G, C31A
DNA 1: CAATCTGAATTCCGGTCTCCC
DNA 2: TGGTGGCTACGACGGGATT
B26: GAUCACA (DNA:RNA)
RNA: B2 RNA with C25G, A27U, U28C, U29A, G30C
DNA 1: CAATCTGAATTCCGGTCTCCC
DNA 2: TGGTGGCTACGACGGGATT
B27: GAUCCGG (DNA:RNA)
RNA: B2 RNA with C25G, A27U, U28C, U29C, A31G
DNA 1: CAATCTGAATTCCGGTCTCCC
DNA 2: TGGTGGCTACGACGGGATT
B28: CUUCGGA (DNA:RNA)
RNA: B2 RNA with A26U, A27U, U28C, U29G
DNA 1: CAATCTGAATTCCGGTCTCCC
DNA 2: TGGTGGCTACGACGGGATT
B29: AUGUGUG (DNA:RNA)
RNA: B1 RNA with G25A, G28U, A29G, A30U, C31G
DNA 1: CAATCTGAATTCCGGTCTCCC
DNA 2: TGGTGGCTACGACGGGATT
B30: AUGUGUU (DNA:RNA)
RNA: B1 RNA with G25A, G28U, A29G, A30U, C31U
DNA 1: CAATCTGAATTCCGGTCTCCC
DNA 2: TGGTGGCTACGACGGGATT
B31: AUGUCCC (DNA:RNA)
RNA: B1 RNA with G25A, G28U, A29C, A30C
DNA 1: CAATCTGAATTCCGGTCTCCC
DNA 2: TGGTGGCTACGACGGGATT
B32: AUGUGUC (DNA:RNA)
RNA: B1 RNA with G25A, G28U, A29G, A30U
DNA 1: CAATCTGAATTCCGGTCTCCC
DNA 2: TGGTGGCTACGACGGGATT
B33: AUGUGCG (DNA:RNA)
RNA: B1 RNA with G25A, G28U, A29G, A30C, C31G
DNA 1: CAATCTGAATTCCGGTCTCCC
DNA 2: TGGTGGCTACGACGGGATT
B34: AUGUGCC (DNA:RNA)
RNA: B1 RNA with G25A, G28U, A29G, A30C
DNA 1: CAATCTGAATTCCGGTCTCCC
DNA 2: TGGTGGCTACGACGGGATT

This test addresses T1, RBFOX1 RRM RbFoxmut (Fox-RRM*). In words: EMSA; HiTS-Eq, 1 nM pool, 10 min; buffer printed only for the single-RNA assays: 10 mM Tris pH 7.5, 150 mM NaCl, 3.4 mM EDTA, 0.001% NP-40, 30 C. Particulars: tags: His6 N-terminal (pET28a); label: 5' 32P. In a few lines:
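A pool of RNA with 7 randomized nucleotides, 5′-radiolabelled and with DNA-annealed flanks, was equilibrated at 1 nM for 10 min in 50 µL with purified RbFox RRM, wild type or mutant, across increasing protein concentrations. Free RNA was separated by 8% native PAGE, excised, reverse-transcribed, barcoded by PCR and sequenced. Relative association constants were obtained from read-count changes of each RNA species versus the control reaction and normalised to the cognate motif.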
On the technique in general: A gel shift assay detects complexes by their altered migration in electrophoresis.
For B1, the binding signal was 0.112 KA relative to UGCAUGU.

Take B2: the binding signal is 0.0875 KA relative to UGCAUGU.

In the case of B3, the binding signal was 0.0861 KA relative to UGCAUGU.

Turning to B4, the binding signal is 0.117 KA relative to UGCAUGU.

As for B5, the binding signal is 0.114 KA relative to UGCAUGU.

For B6, the binding signal was 0.0866 KA relative to UGCAUGU.

As to B7, the binding signal is 0.137 KA relative to UGCAUGU.

Consider B8, for which the binding signal was 0.109 KA relative to UGCAUGU.

For the molecule B9, the binding signal is 0.2 KA relative to UGCAUGU.

As to B10, the binding signal is 0.102 KA relative to UGCAUGU.

For the molecule B11, the binding signal was 0.245 KA relative to UGCAUGU.

For the molecule B12, the binding signal is 0.139 KA relative to UGCAUGU.

On to B13, for which the binding signal is 0.626 KA relative to UGCAUGU.

Consider B14, for which the binding signal was 0.364 KA relative to UGCAUGU.

On to B15, for which the binding signal is 0.23 KA relative to UGCAUGU.

Turning to B16, the binding signal was 0.64 KA relative to UGCAUGU.

Regarding B17, the binding signal was 0.14 KA relative to UGCAUGU.

On to B18, for which the binding signal is 0.298 KA relative to UGCAUGU.

As to B19, the binding signal was 0.151 KA relative to UGCAUGU.

On to B20, for which the binding signal was 0.412 KA relative to UGCAUGU.

With B21, the binding signal is 0.125 KA relative to UGCAUGU.

As for B22, the binding signal is 0.11 KA relative to UGCAUGU.

On to B23, for which the binding signal was 0.0995 KA relative to UGCAUGU.

In the case of B24, the binding signal was 0.108 KA relative to UGCAUGU.

On to B25, for which the binding signal is 0.0992 KA relative to UGCAUGU.

On to B26, for which the binding signal is 0.0738 KA relative to UGCAUGU.

B27: the binding signal is 0.06 KA relative to UGCAUGU.

For the molecule B28, the binding signal was 0.0749 KA relative to UGCAUGU.

With B29, the binding signal is 0.443 KA relative to UGCAUGU.

In the case of B30, the binding signal was 0.174 KA relative to UGCAUGU.

Turning to B31, the binding signal is 0.0715 KA relative to UGCAUGU.

Take B32: the binding signal was 0.289 KA relative to UGCAUGU.

Take B33: the binding signal is 0.231 KA relative to UGCAUGU.

Turning to B34, the binding signal is 0.372 KA relative to UGCAUGU.
